In the library only some 19% were active in any assay of this set; here they are far more common.
Giardia kill = kills Giardia lamblia | Giardia lamblia trophozoite viability | activity change, % at 7.66 µM, hits read low | 340,000 tested, 0.15% active; in the data active = activity change below about -80%; inconclusive = between about -30% and that limit;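 also: parasites exposed to compound for two days anaerobically before the ATP read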
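Trophozoites 100 cells/well + cpd; 48 hrs, 37 deg C, anaerobic. ATPLite 1-Step added, 15-30 min RT, luminescence read (ATP-based viability).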
TDP1 cell noCPT = qHTS for Inhibitors of human tyrosyl-DNA phosphodiesterase 1 (TDP1): qHTS in cells in absence of CPT. Potency, µM (series often up to 46.2 µM), without a hit: at the top dose activity change, negative = growth inhibition, most hits filed as inhibitors. DT40 Tdp1-/- hTDP1 cells, no CPT, ATP luminescence, 48 h. 420,000 tested, 15% active; also: potency is read from the fitted curve at half-maximal effect; nearly all actives have a fitted effect of over 55% in size
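Compound effects on proliferation are scored in DT40 Tdp1-/-;hTDP1 cells in the absence of CPT. ATP levels (CellTiter-Glo luminescence) are recorded after a ≥48 hr, 37 °C incubation.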
TDP1 cell CPT = growth inhibition of DT40 Tdp1-/-;hTDP1 cells with camptothecin (screen for TDP1 inhibitors). 420,000 tested, 12% active. chicken DT40 Tdp1-/-;hTDP1 cells + 20 nM CPT, ATP luminescence, 48 h. Potency, µM (doses to about 46.2 µM), for the others: at the highest dose activity change, negative = growth inhibition, most hits filed as inhibitors; also: potency is read from the fitted curve at half-maximal effect; nearly all actives have a fitted effect of over 55% in size
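Chicken DT40 Tdp1-/- cells complemented with human TDP1, 400 cells/well, exposed to compounds plus 20 nM camptothecin for at least 48 h at 37 C; viability read as ATP content by CellTiter-Glo luminescence.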
IL-1B inflam inh = blocks inflammasome-driven IL-1 beta release; THP-1 LPS/ATP IL-1B secretion, AlphaLISA, 16 h; active compounds read low; activity change, % at 57.5 µM; 360,000 tested, 4.7% active; in the data active = activity change below about -50%; inconclusive = mostly about -30% to -49%
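Secreted IL-1B measured by AlphaLISA bead assay after 16 h compound exposure of THP-1 cells; compounds (final up to 57.5 uM) added 1 h before LPS (250 ng/mL) and ATP (1.25 mM) stimulation; lower signal means less secretion.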
ELG1 repair inh = ELG1-dependent DNA repair inhibition; HEK293T ELG1-luciferase reporter, luminescence, 16 h; DNA damage induced by 5-fluorouridine; Potency, µM (highest dose often 46.1 µM), for inactives: at the top dose activity change, negative = inhibition, hits mostly inhibitors; 330,000 tested, 2.3% active; AID 504467; also: potency is read from the fitted curve at half-maximal effect; nearly all actives have a fitted effect of over 55% in size
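5-Fluorouridine DNA damage + compound/DMSO, 2,000 cells/well, 16 h, 37 °C/5% CO2. ONE-Glo, 30 min RT, luminescence. Readout = decrease in reporter signal.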
TDP1 block = blocks human tyrosyl-DNA phosphodiesterase 1; Q9NUW8; recombinant TDP1, AlphaScreen DNA substrate cleavage; Potency, µM (series often up to 130 µM), for the others: at the top dose activity change, negative = inhibition, actives largely listed as inhibitors; 350,000 tested, 0.28% active; also: potency is read from the fitted curve at half-maximal effect; nearly all actives have a fitted effect of over 40% in size
Target sequence (Q9NUW8 whole entry, looked up): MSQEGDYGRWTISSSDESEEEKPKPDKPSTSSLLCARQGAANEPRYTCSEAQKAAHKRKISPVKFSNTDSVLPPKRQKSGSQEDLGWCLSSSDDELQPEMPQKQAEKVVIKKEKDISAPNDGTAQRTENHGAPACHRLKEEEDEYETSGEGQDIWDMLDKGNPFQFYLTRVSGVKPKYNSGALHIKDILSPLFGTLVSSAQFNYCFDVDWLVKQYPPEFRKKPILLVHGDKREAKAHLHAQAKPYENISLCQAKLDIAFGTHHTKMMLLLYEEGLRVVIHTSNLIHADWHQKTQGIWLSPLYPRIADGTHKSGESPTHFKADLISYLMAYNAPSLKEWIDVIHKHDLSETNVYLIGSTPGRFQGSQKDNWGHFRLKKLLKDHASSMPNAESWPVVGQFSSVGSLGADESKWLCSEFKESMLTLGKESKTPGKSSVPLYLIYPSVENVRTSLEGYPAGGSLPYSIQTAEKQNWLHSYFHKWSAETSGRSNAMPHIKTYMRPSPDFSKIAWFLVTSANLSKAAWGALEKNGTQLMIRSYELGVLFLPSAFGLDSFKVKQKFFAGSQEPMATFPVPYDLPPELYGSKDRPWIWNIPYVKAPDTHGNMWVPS
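Compounds were preincubated with Tdp1 (1 nM final) for 15 min at room temperature before substrate (15 nM final) started a 5 min reaction; beads (10 ug/ml final) were then added for 10 min before AlphaScreen detection.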
* = called active by the depositor; [ ] = remark or other dose. Unless noted, calls follow the shape of the dose curve; as a rule, active = well fitted curve in the direction sought with a large enough effect; inconclusive = small, poorly fitted or top-dose-only effect, or another doubt; inactive = no such curve, though single readings can be large; an effect the other way counts as inactive or inconclusive. % is scaled to controls: 0 for no effect and ±100 for the full control effect.

How did O=C(NCCCN1CCCCC1)c1ccc2c(c1)NC(=O)C(N1CCCCC1)S2 (centres undefined) do in these assays?
Giardia kill: 1; TDP1 cell noCPT: -19%; TDP1 cell CPT: inconclusive; IL-1B inflam inh: -1; ELG1 repair inh: 5%; TDP1 block: 5%

Results for CCCN(C(=O)C1CCCN(c2ncnc3c2nc2n3CCCCC2)C1)c1ccc(F)cc1 (centres undefined) ?
Giardia kill: 3; TDP1 cell noCPT: 21µM*; TDP1 cell CPT: 18µM*; IL-1B inflam inh: 46; ELG1 repair inh: -18%; TDP1 block: 4%

What do the screens show for `CN(C)S(=O)(=O)c1cccc(NC(=O)c2cccc(S(=O)(=O)N3CCCCCC3)c2)c1`?
Giardia kill: -19; TDP1 cell noCPT: inconclusive; TDP1 cell CPT: inconclusive; IL-1B inflam inh: -15; ELG1 repair inh: inconclusive; TDP1 block: 0%

How did CCc1ccc(-c2cc(C)no2)cc1S(=O)(=O)N1CCOc2ccccc21 do in these assays?
Giardia kill: -14; TDP1 cell noCPT: inconclusive; TDP1 cell CPT: inconclusive; IL-1B inflam inh: -5; ELG1 repair inh: inconclusive; TDP1 block: 0%

How did COc1cccc(Nc2nc(C#N)nc(NC3CCCC3)n2)c1 do in these assays?
TDP1 block: -3%

How did C[n+]1c(/C=C/c2ccc(O)cc2)ccc2ccccc21 do in these assays?
Giardia kill: 2; TDP1 cell noCPT: 18µM*; TDP1 cell CPT: inconclusive; IL-1B inflam inh: inconclusive; ELG1 repair inh: 8%

What do the screens show for `COc1cc(CNC(=O)c2ccc3c(c2)N(C)C(=O)C2CCCCN32)cc(OC)c1OC` (centres undefined)?
TDP1 cell noCPT: inconclusive; TDP1 cell CPT: inconclusive; TDP1 block: 4%

Results for CCOC(=O)C1CCCN(C(=O)c2c(-c3ccccc3)noc2C)CC1 (centres undefined) ?
TDP1 cell noCPT: -16%; TDP1 cell CPT: inconclusive; IL-1B inflam inh: 6

Results for CCOc1ccc(NC(=O)CSc2nnc3c(C)cc4ccccc4n23)cc1 ?
TDP1 cell noCPT: 0%; TDP1 cell CPT: 6%

How did O=C(N/N=C/c1ccncc1)c1ccccn1 do in these assays?
Giardia kill: -19; TDP1 cell noCPT: 6%; TDP1 cell CPT: -11%; IL-1B inflam inh: 8; ELG1 repair inh: inconclusive

Results for COc1ccc(-c2cc(C(=O)NCC(c3ccco3)N(C)C)c3ccccc3n2)cc1OC (centres undefined) ?
Giardia kill: 12; TDP1 cell noCPT: 15µM*; TDP1 cell CPT: 23µM*; IL-1B inflam inh: -23; ELG1 repair inh: inconclusive

Results for CCCCn1cnc2c(SCc3ccccn3)nc(N)nc21 ?
Giardia kill: 11; TDP1 cell noCPT: -1%; TDP1 cell CPT: 9%; IL-1B inflam inh: -75*

How did COCc1cc(C)nc(SCC(=O)Nc2ccccc2C)c1C#N do in these assays?
Giardia kill: 4; TDP1 cell noCPT: 5.8µM*; TDP1 cell CPT: 7.3µM*; IL-1B inflam inh: -2; ELG1 repair inh: -8%; TDP1 block: -2%

What do the screens show for `CCOC(=O)c1ccc(Nc2c(-c3ccc(OC)cc3)nc3nc[nH]n23)cc1`?
TDP1 cell noCPT: 23µM*; TDP1 cell CPT: 21µM*; TDP1 block: 6%

What do the screens show for `N#CC(c1ccc(Cl)cc1)c1ccc2c(C(F)(F)F)cc(C(F)(F)F)nc2n1` (centres undefined)?
Giardia kill: 8; TDP1 cell noCPT: 0.58µM*; TDP1 cell CPT: 0.65µM*; IL-1B inflam inh: -105*; ELG1 repair inh: inconclusive; TDP1 block: 8%

What do the screens show for `CC(C)(C)c1ccc(S(=O)(=O)/N=C2\C=C(NS(=O)(=O)c3ccccc3)C(=O)c3ccccc32)cc1`?
Giardia kill: 1; TDP1 cell noCPT: 21µM*; TDP1 cell CPT: 21µM*; IL-1B inflam inh: 19; ELG1 repair inh: inconclusive; TDP1 block: 11%

Results for Cc1ccc(-c2nn(-c3ccccc3)c3[nH]c(=O)c(CNCCN(C)C)cc23)cc1 ?
ELG1 repair inh: 3%; TDP1 block: 5%

How did CC(C)CCn1c(=O)c2sccc2n2c(CCCC(=O)NCc3ccc(F)cc3)nnc12 do in these assays?
TDP1 cell noCPT: inconclusive; TDP1 cell CPT: 18µM*; TDP1 block: 8%

How did FC(F)(F)c1cc(-c2ccccn2)nc2cc(-c3ccccc3)nn12 do in these assays?
Giardia kill: -5; TDP1 cell noCPT: -10%; TDP1 cell CPT: 1%; IL-1B inflam inh: 1; ELG1 repair inh: -1%; TDP1 block: 0%

What do the screens show for `CCCC[C@H](CC(=O)c1ccccc1)[C@@H](OC(C)=O)C(=O)Oc1c(C(C)C)cccc1C(C)C`?
Giardia kill: 23; TDP1 cell noCPT: inconclusive; TDP1 cell CPT: 13µM*; IL-1B inflam inh: 16; ELG1 repair inh: -14%; TDP1 block: -5%

How did O=C(C1CCC(Cn2c(=S)[nH]c3ccccc3c2=O)CC1)N1CCOCC1 (centres undefined) do in these assays?
Giardia kill: -7; TDP1 cell noCPT: -25%; TDP1 cell CPT: -2%; IL-1B inflam inh: 1; ELG1 repair inh: -23%; TDP1 block: -5%

Results for COc1cc(Cl)c(C)cc1Nc1nc2ccccc2nc1NS(=O)(=O)c1ccccc1 ?
TDP1 cell noCPT: -27%; TDP1 cell CPT: -16%; TDP1 block: -9%

How did C=C1CCC[C@]2(C)C[C@H]3OC(=O)C(CN4CCCCC4CO)[C@H]3CC12 (some centres undefined) do in these assays?
Giardia kill: 5; TDP1 cell noCPT: 12µM*; TDP1 cell CPT: 4.6µM*; ELG1 repair inh: 10%

Results for COc1cccc(C(=O)/C=C2\Sc3ccccc3N2C)c1 ?
Giardia kill: inconclusive; TDP1 cell noCPT: inconclusive; TDP1 cell CPT: inconclusive; IL-1B inflam inh: -77*; ELG1 repair inh: inconclusive; TDP1 block: -8%

Results for CCc1nc2c(OCCC3CCCCC3)cccn2c1N(C)C(=O)C1CC1 ?
TDP1 cell noCPT: 13µM*; TDP1 cell CPT: 18µM*; IL-1B inflam inh: 0

Results for CC(C)C[C@H](NC(=O)c1[nH]cnc1C(=O)N[C@@H](C)c1ccccc1)C(=O)OCc1ccccc1 ?
Giardia kill: 0; TDP1 cell noCPT: 26µM*; TDP1 cell CPT: 29µM*; IL-1B inflam inh: 24; ELG1 repair inh: inconclusive; TDP1 block: -1%

Screens as filed in PubChem.
